Activity calls are given as the source filed them.

Data on 5 compounds can be found in PubChem BioAssay.

For assay [1], the system named is PRMT1 (protein arginine N-methyltransferase 1). The assay can be described thus: PRMT1 binders on small-molecule microarrays, primary screen, biochemical, small-molecule microarray, 635 nm fluorescence (AID 1088).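 Further: binding of Prmt1 protein to compounds spotted on small-molecule microarray slides.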 Particulars: small-molecule microarray binding, higher = more signal.
Assay [2] can be described thus: yeast growth modulation, basal conditions, primary screen, YJM789 clinical isolate, OD600, 24 h (AID 1089).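 Further: growth of clinical yeast isolate S. cerevisiae YJM 789 seeded 1000 cells per well; test concentration not given here.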 Particulars: S. cerevisiae YJM789 growth, higher = more signal, called active from +8 up or from −8 down.
A short description of assay [3]: fission yeast growth modulation, primary screen, strain 972, OD600, 24 h, no modulator (AID 1090).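 Further: basal condition with compound alone and no growth modifier present; test concentration not given here.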 Particulars: S. pombe 972 growth, higher = more signal, called active from +8 up or from −8 down.
Assay [4] can be described thus: S. cerevisiae growth modulation with rapamycin, primary screen, strain BY4716, OD600, 96 h (AID 1091). Further: test concentration not given here. To be noted: higher = more signal, called active from +8 up or from −8 down.
The target in assay [5] is Torsin-1A-interacting protein 2 (Homo sapiens) (UniProt Q8NFQ8). The assay can be described thus: LULL1 binders on small-molecule microarray, primary screen, cell lysate, human LULL1 lysate, 635/667 nm fluorescence (AID 1092).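 Further: probe is lysate of COS7 cells overexpressing human LULL1; score merges per-feature 667 nm fluorescence with signal-to-noise.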 Particulars: hLULL1 lysate binding, 635 nm fluorescence, higher = more signal.
Assay [6] is described as follows: E. coli growth modulation, two-sided OD650, primary screen, E. coli filamentation project, strain DRC41, 24 h (AID 1093).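 Further: MC1000 strain lacking acrAB efflux and sulA so SOS filamentation is blocked; test concentration not given here.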 To be noted: OD650, 24 h, higher = more signal, called active from +8 up or from −8 down.
Assay [7] is described as follows: small-molecule microarray binders of probe aLefty2, primary screen, biochemical, biotinylated probe, 635/667 nm fluorescence (AID 1094).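 Further: score merges spot fluorescence near 667 nm with spot signal-to-noise ratio.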 Particulars: higher = more signal.
Assay [8] concerns Noggin (protein binding on small-molecule microarray). As to the kind of experiment: Noggin binders on small-molecule microarray, primary screen, biochemical, 635/667 nm fluorescence (AID 1095).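 Further: score merges 667 nm feature fluorescence with signal to noise over triplicate slides.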 To be noted: 635 nm fluorescence, higher = more signal.
Assay [9] addresses Neurogenic locus notch homolog protein 3 (Homo sapiens) (UniProt Q9UM47). As to the kind of experiment: NOTCH3 binders on small-molecule microarray, primary screen, biochemical, 635/667 nm fluorescence (AID 1096). To be noted: NOTCH3 binding, 635 nm fluorescence, higher = more signal.
A short description of assay [10]: small-molecule microarray binders of probe aEGFR, primary screen, biochemical, biotinylated probe, 635/667 nm fluorescence (AID 1097).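 Further: probe is a biotinylated anti-EGFR antibody binding compounds printed on slides; score combines fluorescence near 667 nm and signal to noise of each spot.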 To be noted: higher = more signal.
Assay [11] concerns Plasmodium falciparum Sir2 (PF13_0152, Sir2A). As to the kind of experiment: pfSir2 binders on small-molecule microarrays, primary screen, biochemical, small-molecule microarray, 635 nm fluorescence (AID 1098).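 Further: score merges spot fluorescence intensity with its signal-to-noise ratio.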 Particulars: small-molecule microarray binding, fluorescence 635 nm; higher = more signal.
Assay [12] is described as follows: small-molecule microarray binders of probe aDKK1, primary screen, biochemical, biotinylated probe, 635/667 nm fluorescence (AID 1099).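 Further: score merges 667nm spot fluorescence with signal to noise across triplicate slides; reference of the scale not given here.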 Particulars: higher = more signal.
Assay [13] in a line: small-molecule microarray binders of probe aCHRDL2, primary screen, biochemical, biotinylated probe, 635/667 nm fluorescence (AID 1100). Particulars: higher = more signal.
The nature of assay [14]: splicing luciferase reporter signal modulators, primary screen, spliceosome inhibition project, cell-based, HEK293, splice +/- reporter (AID 1101).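 Further: HEK293 cells carrying a splicing-competent luciferase reporter gene; test concentration not given here.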 To be noted: luminescence, 24 h, higher = more signal, called active from +8 up or from −8 down. (Reporter assays use an easily measured gene product as a stand-in for the process of interest.)
Assay [15] addresses Fibroblast growth factor 10 (Homo sapiens) (UniProt O15520). The assay can be described thus: FGF10 binders on small-molecule microarrays, primary screen, biochemical, small-molecule microarray, 635 nm fluorescence (AID 1102). Particulars: FGF10 binding, fluorescence 635 nm, higher = more signal.
The subject of assay [16] is glycogen synthase kinase-3 (GSK3A per assay name; protocol says GSK3B). As to the kind of experiment: GSK3 binders on small-molecule microarrays, primary screen, biochemical, small-molecule microarray, 635 nm fluorescence, GSK3A (AID 1103). Further: the record names both GSK3A and GSK3B. To be noted: small-molecule microarray binding, fluorescence 635 nm; higher = more signal.
In assay [17] the target is Epidermal growth factor receptor (Homo sapiens) (UniProt P00533). As to the kind of experiment: EGFR binders on small-molecule microarrays, primary screen, biochemical, small-molecule microarray, 635 nm fluorescence (AID 1104).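 Further: score merges 667 nm emission intensity with spot signal to noise over triplicate slides.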 Particulars: EGFR binding, higher = more signal.
Assay [18] concerns the target Follistatin-related protein 3 (Homo sapiens) (UniProt O95633). As to the kind of experiment: FSTL3 binders on small-molecule microarrays, primary screen, biochemical, small-molecule microarray, 635 nm fluorescence (AID 1105).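 Further: score merges emission near 667 nm and signal to noise per printed spot across three slides.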 To be noted: FSTL3 binding, higher = more signal.
Assay [19] has as its target Dickkopf-related protein 1 (Homo sapiens) (UniProt O94907). As to the kind of experiment: DKK1 binders on small-molecule microarrays, primary screen, biochemical, small-molecule microarray, 635 nm fluorescence scan (AID 1106).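 Further: score merges emission near 667 nm with signal to noise over three replicate slides.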 Particulars: DKK1 binding, higher = more signal.
Assay [20] has as its system Inhibin beta A chain (activin A). The assay can be described thus: INHBA (activin A) binders on microarrays, primary screen, biochemical, small-molecule microarray, 635 nm fluorescence scan (AID 1107).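 Further: mouse activin A protein probed at 4.33 µg/mL on printed slides; score merges bound-protein fluorescence near 667 nm with spot signal-to-noise.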 Particulars: small-molecule microarray binding, higher = more signal.

Sequence of Dickkopf-related protein 1 (Homo sapiens) (O94907 whole entry, looked up): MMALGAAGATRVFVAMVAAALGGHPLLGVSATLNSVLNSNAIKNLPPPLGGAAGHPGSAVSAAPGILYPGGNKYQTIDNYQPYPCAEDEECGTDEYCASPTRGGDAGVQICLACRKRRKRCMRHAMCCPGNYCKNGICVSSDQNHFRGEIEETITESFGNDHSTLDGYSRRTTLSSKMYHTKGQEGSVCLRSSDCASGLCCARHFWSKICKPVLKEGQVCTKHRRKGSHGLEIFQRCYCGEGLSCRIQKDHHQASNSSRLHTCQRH
Sequence of Fibroblast growth factor 10 (Homo sapiens) (O15520 whole entry, looked up): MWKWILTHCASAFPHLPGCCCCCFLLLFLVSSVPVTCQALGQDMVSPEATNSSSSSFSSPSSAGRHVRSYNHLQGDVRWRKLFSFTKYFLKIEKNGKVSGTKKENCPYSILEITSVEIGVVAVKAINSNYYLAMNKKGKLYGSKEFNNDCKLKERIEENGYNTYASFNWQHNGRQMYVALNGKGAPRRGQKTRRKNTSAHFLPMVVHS
Sequence of Follistatin-related protein 3 (Homo sapiens) (O95633 whole entry, looked up): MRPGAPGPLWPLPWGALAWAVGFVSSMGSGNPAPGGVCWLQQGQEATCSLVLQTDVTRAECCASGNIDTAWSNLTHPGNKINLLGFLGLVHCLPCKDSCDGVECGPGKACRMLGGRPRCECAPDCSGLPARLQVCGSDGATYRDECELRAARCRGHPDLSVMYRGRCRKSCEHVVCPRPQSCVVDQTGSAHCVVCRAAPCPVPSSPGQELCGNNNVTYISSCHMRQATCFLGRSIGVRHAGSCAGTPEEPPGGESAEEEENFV
Sequence of Epidermal growth factor receptor (Homo sapiens) (P00533 whole entry, looked up): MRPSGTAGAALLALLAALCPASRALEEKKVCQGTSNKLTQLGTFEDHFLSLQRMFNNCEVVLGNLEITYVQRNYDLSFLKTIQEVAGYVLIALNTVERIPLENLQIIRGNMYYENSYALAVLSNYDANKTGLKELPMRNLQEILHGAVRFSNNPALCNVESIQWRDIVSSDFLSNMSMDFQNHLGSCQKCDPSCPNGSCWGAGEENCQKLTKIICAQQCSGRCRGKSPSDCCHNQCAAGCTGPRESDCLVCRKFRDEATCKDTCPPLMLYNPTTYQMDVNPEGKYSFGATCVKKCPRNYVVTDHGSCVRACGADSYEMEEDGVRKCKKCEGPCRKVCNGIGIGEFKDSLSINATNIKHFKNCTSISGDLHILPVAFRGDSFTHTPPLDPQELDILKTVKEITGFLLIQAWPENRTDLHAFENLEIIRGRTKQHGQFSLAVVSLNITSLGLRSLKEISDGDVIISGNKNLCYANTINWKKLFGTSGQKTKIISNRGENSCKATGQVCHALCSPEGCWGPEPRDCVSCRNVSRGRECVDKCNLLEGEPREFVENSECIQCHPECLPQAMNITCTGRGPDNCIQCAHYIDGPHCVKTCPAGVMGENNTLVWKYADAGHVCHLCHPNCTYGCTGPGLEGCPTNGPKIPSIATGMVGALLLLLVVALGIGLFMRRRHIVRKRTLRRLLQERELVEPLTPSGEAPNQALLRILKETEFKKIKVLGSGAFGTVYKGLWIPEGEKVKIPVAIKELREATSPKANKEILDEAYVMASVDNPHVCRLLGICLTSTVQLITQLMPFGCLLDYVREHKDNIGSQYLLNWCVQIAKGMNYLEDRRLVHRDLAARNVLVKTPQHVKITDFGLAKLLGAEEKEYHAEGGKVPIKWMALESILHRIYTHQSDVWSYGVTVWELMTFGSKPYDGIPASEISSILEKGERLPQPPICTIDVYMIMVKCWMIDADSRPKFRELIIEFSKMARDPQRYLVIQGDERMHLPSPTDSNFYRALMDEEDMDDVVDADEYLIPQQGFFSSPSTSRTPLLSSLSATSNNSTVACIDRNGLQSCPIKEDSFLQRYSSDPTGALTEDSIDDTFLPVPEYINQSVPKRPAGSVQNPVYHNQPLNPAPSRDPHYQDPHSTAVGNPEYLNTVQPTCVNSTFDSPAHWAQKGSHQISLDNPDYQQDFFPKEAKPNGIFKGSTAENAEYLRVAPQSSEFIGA
Sequence of Torsin-1A-interacting protein 2 (Homo sapiens) (Q8NFQ8 whole entry, looked up): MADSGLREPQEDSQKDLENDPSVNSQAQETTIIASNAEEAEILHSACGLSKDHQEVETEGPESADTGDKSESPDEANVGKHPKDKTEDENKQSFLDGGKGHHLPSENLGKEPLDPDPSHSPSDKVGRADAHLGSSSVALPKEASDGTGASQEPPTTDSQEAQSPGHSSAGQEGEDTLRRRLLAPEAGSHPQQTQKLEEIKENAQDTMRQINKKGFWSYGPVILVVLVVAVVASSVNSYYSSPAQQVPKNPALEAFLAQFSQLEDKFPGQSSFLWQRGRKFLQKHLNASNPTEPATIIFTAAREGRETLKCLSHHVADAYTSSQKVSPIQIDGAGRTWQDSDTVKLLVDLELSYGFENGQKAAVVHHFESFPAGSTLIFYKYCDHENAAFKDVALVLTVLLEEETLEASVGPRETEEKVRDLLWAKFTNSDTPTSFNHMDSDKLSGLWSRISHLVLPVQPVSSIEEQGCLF
Sequence of Neurogenic locus notch homolog protein 3 (Homo sapiens) (Q9UM47 whole entry, looked up): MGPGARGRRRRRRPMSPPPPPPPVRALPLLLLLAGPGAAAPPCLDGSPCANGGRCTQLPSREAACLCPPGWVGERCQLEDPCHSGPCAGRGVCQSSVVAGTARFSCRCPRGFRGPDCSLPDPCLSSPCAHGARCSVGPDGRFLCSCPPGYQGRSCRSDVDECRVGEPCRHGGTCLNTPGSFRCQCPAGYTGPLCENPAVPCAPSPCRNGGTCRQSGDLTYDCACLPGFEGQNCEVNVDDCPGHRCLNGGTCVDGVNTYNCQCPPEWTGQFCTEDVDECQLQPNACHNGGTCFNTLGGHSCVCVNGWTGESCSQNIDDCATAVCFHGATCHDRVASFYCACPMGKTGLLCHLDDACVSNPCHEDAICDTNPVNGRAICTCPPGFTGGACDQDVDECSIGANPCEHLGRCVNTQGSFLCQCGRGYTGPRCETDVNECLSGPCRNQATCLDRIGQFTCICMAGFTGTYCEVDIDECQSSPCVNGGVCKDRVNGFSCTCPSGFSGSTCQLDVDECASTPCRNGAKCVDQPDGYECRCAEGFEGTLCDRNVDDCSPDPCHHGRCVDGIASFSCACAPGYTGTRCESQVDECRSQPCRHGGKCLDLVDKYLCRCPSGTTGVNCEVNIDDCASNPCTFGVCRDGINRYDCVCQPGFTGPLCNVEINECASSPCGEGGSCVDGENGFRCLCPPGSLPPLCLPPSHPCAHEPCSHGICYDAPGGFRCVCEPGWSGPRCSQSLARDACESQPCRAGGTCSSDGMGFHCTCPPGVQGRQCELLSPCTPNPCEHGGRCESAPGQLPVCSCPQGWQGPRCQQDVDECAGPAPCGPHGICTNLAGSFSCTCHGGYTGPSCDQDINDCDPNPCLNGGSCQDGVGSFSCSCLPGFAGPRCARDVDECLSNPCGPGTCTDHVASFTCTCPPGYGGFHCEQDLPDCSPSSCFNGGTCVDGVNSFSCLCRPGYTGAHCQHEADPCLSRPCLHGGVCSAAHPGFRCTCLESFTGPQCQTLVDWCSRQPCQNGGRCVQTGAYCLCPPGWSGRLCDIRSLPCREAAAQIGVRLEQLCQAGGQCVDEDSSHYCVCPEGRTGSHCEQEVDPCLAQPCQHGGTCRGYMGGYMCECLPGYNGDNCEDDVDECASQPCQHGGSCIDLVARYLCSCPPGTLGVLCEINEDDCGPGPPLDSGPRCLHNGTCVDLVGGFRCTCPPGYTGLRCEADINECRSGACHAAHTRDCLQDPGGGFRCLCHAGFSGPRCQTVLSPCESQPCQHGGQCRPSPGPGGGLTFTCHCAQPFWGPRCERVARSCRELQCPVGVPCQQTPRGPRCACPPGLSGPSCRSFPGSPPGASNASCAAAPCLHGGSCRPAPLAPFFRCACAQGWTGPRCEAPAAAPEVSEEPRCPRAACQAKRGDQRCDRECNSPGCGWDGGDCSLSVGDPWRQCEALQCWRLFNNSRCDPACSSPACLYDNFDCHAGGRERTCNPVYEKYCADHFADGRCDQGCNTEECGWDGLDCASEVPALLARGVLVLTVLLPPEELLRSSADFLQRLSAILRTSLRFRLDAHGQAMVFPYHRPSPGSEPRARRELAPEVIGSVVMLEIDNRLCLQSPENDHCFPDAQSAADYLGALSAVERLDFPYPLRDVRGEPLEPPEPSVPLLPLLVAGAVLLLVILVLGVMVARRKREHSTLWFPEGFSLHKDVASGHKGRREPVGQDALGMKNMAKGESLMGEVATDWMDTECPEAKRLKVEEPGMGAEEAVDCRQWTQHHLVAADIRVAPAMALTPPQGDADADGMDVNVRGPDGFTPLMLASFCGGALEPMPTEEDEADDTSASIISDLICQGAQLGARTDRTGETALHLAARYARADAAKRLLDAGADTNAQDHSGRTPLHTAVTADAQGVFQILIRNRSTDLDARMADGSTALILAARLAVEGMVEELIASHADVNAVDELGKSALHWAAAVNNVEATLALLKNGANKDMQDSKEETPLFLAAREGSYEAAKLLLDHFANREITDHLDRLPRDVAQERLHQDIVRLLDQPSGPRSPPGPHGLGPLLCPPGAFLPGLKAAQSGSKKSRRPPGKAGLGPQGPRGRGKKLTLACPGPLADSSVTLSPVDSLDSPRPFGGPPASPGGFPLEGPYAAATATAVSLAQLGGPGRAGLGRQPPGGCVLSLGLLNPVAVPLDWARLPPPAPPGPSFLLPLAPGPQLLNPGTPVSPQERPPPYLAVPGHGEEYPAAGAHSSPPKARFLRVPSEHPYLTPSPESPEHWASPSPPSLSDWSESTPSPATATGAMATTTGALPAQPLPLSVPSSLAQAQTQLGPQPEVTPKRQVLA

With `CCOC(=O)NN=C1C[C@@H](O)[C@@H](O)[C@@H]2[C@@H]3C(=O)N(C4CCCCC4)C(=O)[C@@H]3CC[C@H]12`, the composite z-score in assay [1] was 0.314; in assay [5], 0.746; in [7] it was -0.139; in assay [8], 0.315; in assay [9] it was 0.213; in [10] it was -0.0776. Moreover, the composite z-score in assay [11] was 0.253; in assay [12], 0.135; in assay [13], -0.0663; in [15], 0.38; in [16], 0.518; in [17], 0.416. Also, the composite z-score in assay [18] was 0.333; in [19], 0.701; in assay [20], -0.341. The z-score was 0.351 (inactive) in assay [2]; 0.458 (inactive) in [3]; 0.529 (inactive) in assay [4]; -0.931 (inactive) in assay [6]; 0.035 (inactive) in [14].

Consider `CN1C(=O)C2C(C1=O)C1C=C(CCCO)C2C(c2ccc(CN3CCCC3)cc2)N1C` (stereo not given), for which the composite z-score was -0.0446 in assay [1]; -0.0999 in assay [5]; -0.193 in [7]; -0.347 in [8]; -0.575 in [9]; -0.133 in assay [10]. Moreover, the composite z-score in assay [11] was -0.583; in [12], -0.32; in assay [13], -0.268; in assay [15] it was -0.684; in assay [16], -0.0315; in [17], -0.576. For the same compound, the composite z-score in assay [18] is -0.186; in [19] it was 0.142; in [20] it was 0.523. Further, the z-score in assay [2] is -0.363 (inactive); in assay [3] it was 0.652 (inactive); in [4], -0.14 (inactive); in assay [6], 0.145 (inactive); in [14] it was -0.451 (inactive).

As for `COC(=O)C1=C(C)[C@@H](O)[C@@H](C)[C@H](c2c(OC)c(OC)c(C)c(OC)c2OC)O1`, the composite z-score in assay [1] was -0.462; in [5] it was -0.166; in [7], -0.142; in assay [8] it was 0.461; in [9], 0.105; in [10] it was -0.106. Further, the composite z-score was 0.191 in assay [11]; -0.27 in assay [12]; -0.595 in [13]; 0.256 in assay [15]; -0.419 in [16]; 0.269 in [17]. The composite z-score in [18] was 0.398; in [19], 0.56; in [20], 0.394. For the same compound, the z-score in assay [2] is 0.645 (inactive); in [3] it was 0.629 (inactive); in [4], -0.22 (inactive); in assay [6] it was 0.164 (inactive); in assay [14] it was -0.361 (inactive).

Regarding `C=CCN1C(=O)[C@]2(O[C@H](CCn3cc(CCO)nn3)[C@@H]([Si](C)(C)c3ccc(OC)cc3)[C@@H]2C)c2cc(N3CCOC3=O)ccc21`, the composite z-score in [1] is 1.19; in assay [5] it was 2.79; in assay [7], -0.271; in assay [8], 0.432; in [9] it was 0.231; in assay [10] it was -0.256. The composite z-score was 1.62 in [11]; -0.286 in assay [12]; 0.223 in assay [13]; 0.301 in [15]; 0.341 in assay [16]; -0.82 in assay [17]. Also, the values for the composite z-score in assay [18], in assay [19] and in [20] were -0.609, -0.555 and 0.175, respectively. For the same compound, the z-score in assay [2] is -0.621 (inactive); in assay [3], -0.111 (inactive); in [4], -0.0506 (inactive); in [6] it was -0.342 (inactive); in [14], 2.29 (inactive).

With `CCN(CC)c1ccc(N2CC=CC34O[C@@H]5/C=C\CCC(C)OC(=O)C5[C@H]3C(=O)N(CCCO)[C@@H]4C2=O)cc1` (stereo not given in full), the composite z-score in assay [1] is -1; in assay [5], 0.964; in [7], -0.143; in assay [8], -0.686; in assay [9] it was -0.397; in assay [10] it was -0.27. Moreover, the composite z-score was 1.44 in assay [11]; -0.137 in [12]; 0.325 in [13]; -0.221 in assay [15]; -0.615 in assay [16]; -1.02 in assay [17]. For the same compound, the composite z-score in assay [18] is -0.777; in assay [19], -0.492; in assay [20], 1.01. Further, the z-score in [2] was 0.664 (inactive); in assay [3], -0.0895 (inactive); in [4] it was 0.928 (inactive); in [6], 0.0591 (inactive); in assay [14], 0.122 (inactive).
